# Pf Dd2 growth: qHTS Primary assay for Inhibitors of Plasmodium falciparum Dd2 growth in vitro. Potency, µM (highest dose often 28.9 µM), for inactives: top-dose activity, negative = inhibition, usual class: inhibitors. P. falciparum Dd2 growth, SYBR Green, 72 h. hit rate 4.3% among 120,000. AID 1347417, 2020; active = well fitted inhibition curve with a large enough effect;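 note: plate controls were DMSO vehicle for no effect and reference drug for full effect; nearly all actives have a fitted effect of over 65% in size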
#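 Infected erythrocytes (Dd2, 0.3% parasitemia, 2.5% hematocrit final) are added to compound in RPMI-1640/Albumax II medium, grown 72 h at 37C in low oxygen, then lysed with saponin/Triton-X containing SYBR Green and read by fluorescence.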
# Numbers without * were called inactive; i = inactive; [ ] = remark or other dose. Many of the other results were omitted from the sample, so hits are more common in it than they were. Potency is the fitted concentration of half-maximal effect.
SMILES,Pf Dd2 growth
O=C(NCCn1ccnc1)c1ccc(OC2CCN(CCc3ccccc3)CC2)cc1,-20%
COc1ccc(-c2nc(C3CC(=O)N(C4CCCCC4)C3)no2)cc1 (stereo unspecified),61%
CC1=C[C@@H](CNC(=O)CC(C)(C)CC(=O)O)[C@H](C(C)C)C[C@H]1Cc1nc2ccc(F)cc2[nH]1,i
COc1ccc(C)cc1NC(=O)N(Cc1ccc(C)o1)C1CCN(C(C)=O)CC1,-17%
COCCC(=O)Nc1ccc2c(c1)CCC(=O)N2C,5%
COCc1cc(N2CCC(c3cccc(OC)c3OC)C2)ncn1 (stereo unspecified),-11%
Cc1ccc(C)c(NC(=O)CN(CCc2ccccc2)S(=O)(=O)c2ccccc2)c1,7%
O=[N+]([O-])c1cccc(-c2noc([C@@H]3Cc4nc[nH]c4CN3CC3CCCCC3)n2)c1,14µM*
O=C(Nc1ccncn1)[C@@H]1C[C@@H](c2ccc(F)cc2)N(Cc2ccccc2)C1,i
CC(C)n1ccnc1C1CCCN(Cc2cscn2)C1 (stereo unspecified),12%
CCOc1ccccc1NC(=O)c1c(NC(=O)c2ccccc2)sc2c1CCCC2,i
Cc1nc(NCc2ccc(C(=O)N3CCCCC3)cc2)cc(C2CC(N)C2)n1 (stereo unspecified),-6%
Cc1nn(C)c(C)c1CCN(C)C(=O)C1Cn2cccc2C(=O)N1C (stereo unspecified),-22%
COc1ccc(CN2C[C@@H](CO)[C@H](c3nc(C)no3)C2)cc1OC,10%
CC(=O)Nc1ccc(S(=O)(=O)N[C@H]2C[C@@H](c3nc(-c4ccccc4)no3)N(C)C2)cc1,-24%
O=C(CN1CC2CC(C1)[C@H]1CCCC(=O)N1C2)N1CCN(c2ccccc2)CC1 (stereo partly specified),-17%
Cc1noc(-c2ccn3c(CNC(=O)c4cccc(Cl)c4)nnc3c2)n1,i
COc1ccc(-c2nc3n(n2)C(c2ccc(O)cc2)C(C(=O)Nc2cccnc2)=C(C)N3)cc1OC (stereo unspecified),-5%
COc1ccc(-c2n[nH]c3c2CC(=O)N(Cc2ccccn2)C3)cc1F,-16%[44.1 µM]
COc1ccccc1-c1nc(C2CC(=O)N(C3CCCCC3)C2)no1 (stereo unspecified),i
O=C(c1cn(Cc2ccc(Cl)cc2)nn1)N1CCCC(OCc2cccnc2)C1 (stereo unspecified),-6%
O=C(NCCc1cccc(F)c1)C1CC(=O)N(c2n[nH]c3ccccc23)C1 (stereo unspecified),-17%
COCCNC(=O)C[C@@H]1c2nc(NC(=O)c3ccnc(Cl)c3)sc2C[C@@H]2[C@](C)(CO)[C@H](O)CC[C@]21C,-21%
Cc1ccc2nc(C3CCCN(Cc4cccc(-c5cccnc5)c4)C3)[nH]c(=O)c2c1 (stereo unspecified),6.3µM*
CCS(=O)(=O)c1ncc(Cl)c(C(=O)Nc2c(C(=O)Nc3cccc(C)c3)oc3ccccc23)n1,-22%
SMILES,Pf Dd2 growth
CCC(C)NC(=O)NCCc1noc(-c2cccnc2)n1 (stereo unspecified),79%
O[C@]12CCNC[C@H]1CN(Cc1cccc(-c3ccccc3)c1)CC2,8.9µM*
Cc1cc(C)cc(-c2ccc(CN)cc2)c1,11µM*
Cc1cc(NC(=O)N2CCC(Oc3ncccc3C(=O)N(C)C)C2)ccc1Br (stereo unspecified),i
COc1ccc(CCNC(=O)c2ccc3c(c2)N(Cc2cc(C)ccc2C)C(=O)c2ccccc2S3=O)cc1OC (stereo unspecified),4.5µM*
Cc1cc(C)c(CNC(=O)c2nc(-c3ccccc3)cc3c2ccn3C(C)C)c(=O)[nH]1,i
CC(C)(C)OC(=O)N1CCC(c2c(C(=O)NCc3cccs3)cnn2-c2ccc(F)cc2F)CC1,4µM*
COCC(=O)N1CCc2nc(-c3ccccc3)nc(-c3ccc(OC)cc3)c2C1,-8%
COC[C@@H]1CN(Cc2ccc(OC)c(OC)c2)C[C@H]1c1ccncc1,-25%
CCOC(=O)c1ccc(NC(=O)Cn2cccc2-c2nc(-c3ccc(OC)c(F)c3)no2)cc1,40%
COc1ccc(-c2nc(C(C)C)nc3c2CN([S+](=O)([O-])c2cccs2)CC3)cc1,5µM*
O=C1[C@@H]2C[C@@H](O)CN2C2(CN(Cc3cccc(OC(F)(F)F)c3)C2)C(=O)N1Cc1ccccc1F,i
O=C(NCc1cccc(F)c1)C1CCN(c2cn[nH]c(=O)c2)C1 (stereo unspecified),-2%
CNC(=O)[C@@H]1CN(C(=O)c2nn(C)c3ccccc23)C[C@H]1COC,-23%
Cc1ccc(-c2noc([C@@H]3CCCN3C(=O)Cc3ccccc3)n2)cc1,i
C=CCNC(=O)c1cccc2c(C)nnn12,6%[44.1 µM]
CCN1CCC2(Cc3ccccc3CN(C(=O)C3CCCC3)C2)C1 (stereo unspecified),8.9µM*
O=C1CO[C@H]2CCN(Cc3ccc4[nH]ccc4c3)CC[C@@H]2N1Cc1ccc(O)cc1,-15%[44.1 µM]
O=C1c2cc(N3CCOCC3)nc(-c3cccc(F)c3)c2CN1CC1CC1,i
CCN(CC)S(=O)(=O)c1cccc(C(=O)Nc2ccccc2C(=O)Nc2ccc(OC)cc2)c1,7.1µM*
O=C(Nc1ccc2c(c1)N(C1CCCC1)C(=O)c1ccccc1S2)c1ccccc1,3%
OC(c1ccccc1)c1nc(Nc2ccc3c(c2)OCO3)n[nH]1 (stereo unspecified),-16%[44.1 µM]
CNCc1ccccc1-c1ccccc1,11µM*
CN1C(=O)CCCCC1C(=O)NCC1CCCCC1 (stereo unspecified),12%
OC1(CN2CCN(CCc3ccccn3)CC2)CCCNC1 (stereo unspecified),-3%
SMILES,Pf Dd2 growth
O=C(Cc1c[nH]c2ncc(-c3ccc(Oc4ccccc4)cc3)cc12)N1CCOCC1,-3%[44.1 µM]
CC(C)c1noc(-c2cn(C3CCCN(C(=O)c4ccc5c(c4)OCO5)C3)nn2)n1 (stereo unspecified),i
COc1ccc(NC(=O)C2CCN(C(=O)c3ncn4c3COC(c3ccccc3)C4)CC2)cc1 (stereo unspecified),i
CN(C)C[C@H]1C[C@H](CO)CN(C(=O)c2cccc(CCC(C)(C)O)c2)C1,-4%
CCC1=C(c2ccc(C)cc2)S(=O)(=O)N=C1N1CCC(C(=O)NCCc2cccc(OC)c2)CC1,7.9µM*
COCc1nc2nc(-c3ccccc3)c(-c3ccc(O)c(F)c3)cc2n1C,-1%[44.1 µM]
Cc1ccc(C(=O)N2CCC(c3nn(-c4ccc(Cl)cc4)c(=O)[nH]3)CC2)cc1,-20%
CC(=O)N1CCN(C(=O)c2c(C)oc3c2CN(Cc2ccc(F)cc2)CC3)CC1,-1%
O=C1NCCN1C1CCN(Cc2ccccc2)CC1,-4%[44.1 µM]
Cc1cc(C)c(NC(=O)C(C)n2c(=O)cc(-c3ccccc3)c3c(C)nn(C)c32)c(C)c1 (stereo unspecified),20%
CNCc1cn(C[C@H]2O[C@@H](CC(=O)N3CCC[C@@H]3COC)[C@H](O)[C@@H]2O)nn1,45%[44.1 µM]
CCc1nc2c(c(-c3ccc(OC)cc3)n1)CN([S+](=O)([O-])c1cccc(OC)c1)CC2,-24%
N#Cc1ccc(CN2CC(CNC(=O)c3ccccc3)C3(C2)CN(c2ccccc2)C3)cc1 (stereo unspecified),-8%[44.1 µM]
O=C(CCc1conc1-c1cccc(F)c1)NCc1ccccc1Cl,i
c1ccc(CN2CCc3c(sc4ncnc(N5CCOCC5)c34)C2)cc1,7.9µM*
Cc1nc(N(C)C)ncc1C(=O)N1CCN(c2ccccc2C#N)CC1,-11%
Cn1cc(S(=O)(=O)c2ccc(Cl)cc2)c(=O)c2cc(F)c(N3CCCCCC3)cc21,14µM*
CCCN1C(=O)c2[nH]nc(-c3ccc(OC)cc3)c2C1c1ccccn1 (stereo unspecified),-19%
CCN1CCN(c2ccc(C(=O)N3CCCC(c4ccccc4)CC3)cn2)CC1 (stereo unspecified),-23%
Cc1ccc(C2=NC3(CCN(C(=O)c4sccc4C)CC3)ON2)cc1,-1%

# Assay outcomes from PubChem.
